Screening data from PubChem.
Only some compounds are listed: those with a hit (about 0.18% of all), similar ones and a draw of the others.
PTAP TSG101 blk: blocks PTAP/TSG101 interaction to inhibit HIV-1 budding; AID 493005; Potency, µM (highest dose often 115 µM), without a hit: top-dose activity change, negative = inhibition, actives largely listed as inhibitors; Fluorescence polarization, FITC-PTAP peptide / Tsg101 binding; 340,000 tested, under 10 active; Q99816; active means well fitted inhibition curve with a large enough effect in the main read-out, with a control signal flat, not every such curve was filed as active; inconclusive means small, poorly fitted or top-dose-only effect, or effect the other way, or a change in a side signal; inactive means no such curve, though single readings can be large or run the other way; further: % of control where 0% means no effect
Target sequence (Q99816 whole entry, looked up): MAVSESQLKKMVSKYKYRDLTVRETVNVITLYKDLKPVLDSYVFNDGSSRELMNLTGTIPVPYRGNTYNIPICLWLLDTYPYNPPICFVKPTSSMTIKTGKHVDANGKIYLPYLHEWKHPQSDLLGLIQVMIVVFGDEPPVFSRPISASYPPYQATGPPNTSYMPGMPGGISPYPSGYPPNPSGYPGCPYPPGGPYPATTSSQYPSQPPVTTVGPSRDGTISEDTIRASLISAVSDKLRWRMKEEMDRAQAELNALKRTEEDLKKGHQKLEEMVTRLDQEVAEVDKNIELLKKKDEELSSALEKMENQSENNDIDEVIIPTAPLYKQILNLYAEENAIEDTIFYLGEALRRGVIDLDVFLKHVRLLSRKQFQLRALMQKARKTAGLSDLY
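Fluorescence polarization binding of Tsg101 binding domain (10 uM final) to FITC-labeled PTAP peptide (50 nM final) in HEPES pH 7.5 buffer with NaCl, Tween 20, EDTA, TCEP. Compounds added before peptide; binding 20 min at RT.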
Apoferritin bind: binds horse apoferritin like a general anesthetic; Potency, µM (top dose mostly 77.5 µM), for inactives: at the top dose activity change, negative = displacement, hits mostly inhibitors; actives 0.074% (n = 350,000); AID 485281; apoferritin/1-aminoanthracene competitive binding, fluorescence; P02791; further: on the % scale 0 is the no-effect control and ±100 the full control effect; nearly all actives have a fitted effect of over 20% in size
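Probe: 1-aminoanthracene (50% saturated, PBS). Protein: horse-spleen apoferritin, 10 uM. Incubation: 10 min, room temperature. Detection: 380 nm excitation, 535 nm emission. Analysis: normalized response, four-parameter Hill.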
mIDH1 inhibitor: blocks human mutant IDH1 R132H enzyme; Potency, µM (titrated, usually from 76.6 µM), inactives show at the top dose activity change, negative = inhibition, hits mostly inhibitors; IDH1-R132H enzyme, NADPH consumption, diaphorase/resazurin fluorescence; actives 0.093% (n = 390,000); O75874; further: on the % scale 0 is the no-effect control and ±100 the full control effect; nearly all actives have a fitted effect of over 65% in size
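IDH1-R132H (0.5 ug/mL dispensed) in pH 7.5 Tris buffer was preincubated 30 min with compound, then given a substrate mix of 0.016 mM NADPH and 2 mM alpha-KG for 80 min at room temperature; remaining NADPH was read by diaphorase/resazurin fluorescence.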
ERG Ets-DNA blk: inhibitors of human ERG Ets domain-DNA interaction; P11308; fluorescence polarization, His-ERG Ets domain / labelled DNA; Potency, µM (highest dose often 76.9 µM), for inactives: at the highest dose FP activity, negative = inhibition, most hits filed as inhibitors; actives 0.028% (n = 370,000); active means well fitted inhibition curve with a large enough effect in the polarisation, with a control signal flat; inconclusive means small, poorly fitted or top-dose-only effect, or effect the other way, or a change in a side signal; inactive means no such curve, though single readings can be large or run the other way; the % refers to the polarisation;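 further: polarization taken with two DNA probes labelled with fluorescein and Texas red; % of control where 0% means no effect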
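His-tagged ERG Ets domain (1 uM in the protein solution; 300mM KCl, 50mM Tris-HCl, 1mM EDTA, 1mM DTT, pH 7.5) received compound, then a probe mix of 5 nM fluorescein-DNA and 100nM Texas-615-DNA. Fluorescence polarization was read for both dyes.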
Numbers without * were called inactive; u = inconclusive; x = no result given. Unless noted, the call rests on the fitted dose curve; in most records, active means well fitted inhibition curve with a large enough effect; inconclusive means small, poorly fitted or top-dose-only effect; inactive means no such curve, though single readings can be large or run the other way. Potency means the concentration at half of the fitted maximal effect.

SMILES	PTAP TSG101 blk	Apoferritin bind	mIDH1 inhibitor	ERG Ets-DNA blk
CC(C)c1ccc(NC(=O)C2CC2c2ccccc2)cc1 (centres undefined)	-2.3%	35.5µM*	2.4%	4.2%
Cc1ccc(C2=NN(CC(=O)NCCc3ccccc3)C(=O)CC2)cc1	x	2.51µM*	-8.0%	4.4%
COc1ccc(C(=O)Nc2cc3c(cc2N2CCCC2)n(C)c(=O)c(=O)n3C)cc1OC	x	91.9%	6.0%	-9.1%
CC(C)C1C(=O)N(Cc2cn(Cc3ccco3)nn2)CCS(=O)(=O)N1Cc1ccc(-c2ccc(Cl)cc2)cc1 (centres undefined)	x	x	-5.2%	x
Cc1ccc(C(=O)CC2(O)C(=O)N(Cc3ccc4c(c3)OCO4)c3ccccc32)cc1 (centres undefined)	-4.8%	14.1µM*	8.7%	4.0%
CCOC(=O)c1ccc(N2C(=O)c3n[nH]c(-c4cccs4)c3C2c2ccc(CC)cc2)cc1 (centres undefined)	x	-14.5%	-16.4%	5.4%
CCOc1ccccc1C(=O)Nc1cc2c(cc1N1CCCC1)n(CC)c(=O)n2CC	-5.8%	-10.1%	46.5µM*	-4.2%
Cc1cccc(CSc2ncc(Cl)c(C(=O)Nc3nnc(C)s3)n2)c1	x	14.1µM*	-26.3%	-0.8%
CCOC(=O)c1ccccc1NC(=O)c1cc2ccccc2o1	-5.7%	-10.5%	1.1%	-9.0%
FC(F)C(F)(F)C(F)(F)C(F)(F)c1cc(-c2ccccc2)n[nH]1	-8.5%	14.1µM*	8.4%	3.0%
COc1cc(S(=O)(=O)N(Cc2cccnc2)Cc2ccco2)ccc1-n1cnnn1	-15.2%	-16.6%	-4.6%	x
CCOC(=O)[C@@H]1[C@H]2COc3ccccc3[C@@H]2N2C(=O)N(c3cccc(F)c3)C(=O)[C@@]12C	1.4%	x	-6.7%	-8.8%
N#Cc1cc([N+](=O)[O-])ccc1NC(=O)COC(=O)CCC1CCCCC1	x	31.6µM*	x	x
CCOC(=O)c1ccc(NC(=O)CSc2nc3c(c(=O)n2CC)SC(C)C3)cc1 (centres undefined)	-0.1%	6.2%	-4.4%	6.3%
O=C(COC(=O)CNC(=O)c1ccccc1Cl)NC1CCCC1	-7.1%	x	5.7%	-0.6%
O=C(Cc1ccccc1)N1CCc2ccccc21	-1.3%	8.91µM*	10.2%	-0.6%
Cc1ccc(N(C(=O)C(F)(F)F)C(C(=O)NC2CCCCC2)c2cccs2)cc1C (centres undefined)	0.1%	-6.9%	2.8%	-1.1%
COC(=O)[C@@]12CCCCN1[C@H](c1ccc(-c3ccc(F)cc3)c(OC)c1)[C@H]1C(=O)N(C)C(=O)[C@H]12	-0.7%	x	-3.9%	-1.3%
COc1ccccc1-n1c(=O)c(C#N)c(-c2ccc([N+](=O)[O-])cc2)c2cc(C(=O)c3cc(F)ccc3O)cnc21	-10.7%	u	-7.0%	11.2µM*
CC(C)(C)CC(=O)Nc1ccc(Nc2ccccc2)cc1	-4.1%	8.91µM*	1.1%	-1.7%
COc1ccccc1Nc1ncnc2c1c(C)c(C)n2CCCN(C)C	0.5%	-2.0%	8.1%	2.0%
CCCCCCCCCCS(=O)(=O)N/N=C/c1ccc([N+](=O)[O-])cc1	-15.4%	20µM*	1.8%	-4.0%
Cc1c(SCCO)c(=O)[nH]c2cc3c(cc12)OCO3	-6.8%	1.1%	14.5%	-6.0%
COc1cccc(CN2C(=O)C3(SCC(=O)N3c3ccc(F)cc3)c3ccccc32)c1 (centres undefined)	x	11.4%	8.7%	-5.1%
N#CC1=C(N)NC(SCc2ccc(Br)cc2)=C(C#N)C12CCCCC2	0.8%	-11.9%	-0.7%	-6.6%
SMILES	PTAP TSG101 blk	Apoferritin bind	mIDH1 inhibitor	ERG Ets-DNA blk
COc1ccc(C2c3c(-c4c(C)cc(C)cc4O)n[nH]c3C(=O)N2Cc2ccco2)cc1 (centres undefined)	x	u	x	-1.7%
Nn1c(SCC(=O)Nc2ccc(F)c(F)c2)nnc1C1CCCCC1	-3.6%	4.47µM*	0.8%	-7.7%
O=C1N(Cc2cccnc2)C[C@@H]2C[C@@H](c3ccccc3C(F)(F)F)N3CCC[C@@]123	-1.4%	-4.0%	3.9%	31.6µM*
COc1ccc(C(C(=O)NC2CCCC2)N(C(=O)c2snc(C(N)=O)c2N)c2ccccc2OC)cc1OC (centres undefined)	-8.0%	-5.8%	-6.7%	-1.4%
Cc1nn(CCC(=O)O)c2nc(-c3cccnc3)cc(C(F)(F)F)c12	-8.7%	-3.9%	13.5%	-2.0%
Nc1ccc(Nc2ccccc2)c(Cl)c1	-1.6%	7.94µM*	16.3%	-5.9%
Cc1ccc(CN2C(=O)CCC2(C)C(=O)NCc2cccnc2)cc1 (centres undefined)	-8.4%	u	6.8%	-2.2%
Cc1cc(C)cc(C(=O)N2CCCCCC2)c1	0.0%	12.6µM*	4.1%	1.9%
